Here are results for eight compounds from PubChem BioAssay (NCI).

This is part of a sample that, as a whole, favours compounds with a hit. Of some 83,000 tested, about 20% had one in any assay.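 Method: cells in 96-well plates; compound added at one concentration; 48 h incubation; percent growth measured; values under 10 scored active.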 Values without a mark were called inactive. The source made the active and inactive calls.

Assay in all cases: NCI-60 one-dose screen, 48 h (100 = growth as untreated, 0 = no growth, -100 = all killed)
Test [1] has as its system SK-MEL-2 melanoma. Conditions: 10 µM unless noted.
Test [2] relates to EKVX NSCLC. The following applies: 10 µM unless noted.
Test [3] relates to SN12C renal. Conditions: 10 µM unless noted.
The test system of test [4] is UO-31 renal. The following applies: 10 µM unless noted.
The test system of test [5] is TK-10 renal. Conditions: 10 µM unless noted.
In test [6] the test system is ACHN renal. Conditions: 10 µM unless noted.
Test [7] relates to CAKI-1 renal. Conditions: 10 µM unless noted.
The subject of test [8] is CCRF-CEM leukemia. The following applies: 10 µM unless noted.
Test [9] concerns MOLT-4 leukemia. The following applies: 10 µM unless noted.
The test system of test [10] is SR leukemia. Conditions: 10 µM unless noted.
Test [11] relates to RPMI-8226 leukemia. The following applies: 10 µM unless noted.
Test [12] relates to OVCAR-8 ovarian. Conditions: 10 µM unless noted.
For test [13], the system named is OVCAR-5 ovarian. The following applies: 10 µM unless noted.
The test system of test [14] is OVCAR-4 ovarian. The following applies: 10 µM.
In test [15] the test system is SK-OV-3 ovarian. Conditions: 10 µM unless noted.
In test [16] the test system is IGROV1 ovarian. Conditions: 10 µM unless noted.
For test [17], the system named is OVCAR-3 ovarian. Conditions: 10 µM unless noted.
The test system of test [18] is NCI/ADR-RES ovarian. The following applies: 10 µM unless noted.
Test [19] relates to HS 578T breast. The following applies: 10 µM unless noted.

On to `O=C1CC(c2ccccc2)Cc2nc3ccc(Br)cc3cc21` (stereo unspecified), for which the growth is 45.2% in test [1]; 36.3% in test [2]; 32.2% in test [3]; 41.4% in [4]; 73.4% in [5]; 34.3% in [6]. The growth in [7] is 30.7%; in [8], 8.51% (active); in test [9], 10.5%; in [10] it was 13.1%; in [11], 50%; in test [12], 24.1%. In addition, the growth in [13] was 27.2%; in test [14], 47%; in test [15] it was 47.6%; in test [16], 22%; in [17], -28.4% (active); in [18] it was 17.1%.

Turning to `Cc1ccc(Cn2c(O)c(N=NC(=O)c3ccc(S(N)(=O)=O)cc3)c3ccccc32)cc1`, the growth in test [1] was 109%; in [2], 103%; in test [3], 96.9%; in test [4], 73%; in test [5], 106%; in [6], 93.3%. For the same compound, the growth in [7] is 92.9%; in [8] it was 106%; in test [9] it was 93.8%; in test [10], 104%; in test [11] it was 91.7%; in test [12], 92.7%. For the same compound, the growth in [13] is 109%; in test [15] it was 109%; in test [16] it was 107%; in [17], 107%; in test [18], 108%.

With `O=C1Nc2ccccc2/C1=C/C(=O)c1ccc(N2CCCCC2)cc1`, the growth in test [1] is 113%; in test [2], 106%; in test [3], 73.5%; in test [4], 47.4%; in test [5], 85.8%; in [6], 27.6%. In addition, the growth is 63.8% in test [7]; 5.19% (active) in [8]; -6.75% (active) in [9]; 16.9% in test [10]; 26.9% in [11]; 54.9% in [12]. Besides, the growth in [13] is 104%; in test [15], 100%; in test [16], 50%; in test [17] it was 10.4%; in [19], 93.4%; in test [18], 90.3%.

For the compound `COc1ncnc2c(-c3ccccc3)cn(COCc3ccccc3)c12`, the growth in [1] was 34.5%; in test [2], 41.4%; in test [3], 66.6%; in [4], 44.2%; in test [5], 43.1%; in test [6], 51%. For the same compound, the growth in test [7] was 64.3%; in test [8], 41.1%; in test [9] it was 7.9% (active); in test [10] it was 18.2%; in test [11], 29.2%; in test [12], 26.6%. In addition, the growth in test [13] was 110%; in test [15] it was 82.7%; in [16], 71%; in [19], 81.2%.

Consider `CCN=Cc1c(O)c(O)c(C(C)C)c2cc(C)c(-c3c(C)cc4c(C(C)C)c(O)c(O)c(C=NCC)c4c3O)c(O)c12`, for which the growth in test [1] was 51.4%; in test [2], 30.5%; in [3], 54.9%; in [4], 39.2%; in test [5], 43.5%; in test [6], 24.4%. Also, the growth was 73.3% in test [7]; 20.1% in test [8]; 32.8% in test [9]; 27% in test [10]; 34.8% in test [11]; 39.2% in test [12]. Besides, the growth in test [13] was 63.4%; in test [14], 31.7%; in test [15], 63.4%; in [16] it was 46.8%; in test [17], 32.5%; in test [19], 57.8%. Besides, the growth in test [18] is 47.9%.

Turning to `COc1ccc(/C=C(/C2=NCCN2)n2ccc3ccccc32)cc1`, the growth in test [1] was 99.5%; in [2], 88.5%; in test [3], 88.9%; in test [4] it was 52.9%; in [5], 85.8%; in test [6], 82.9%. The growth in test [7] was 69.7%; in test [8] it was 86.2%; in [9] it was 93.2%; in test [10], 79.5%; in test [11], 93.1%; in test [12], 97.1%. The growth in test [13] was 90%; in test [14], 94.8%; in test [15] it was 97.1%; in test [16], 82.8%; in test [19], 84.4%.

Regarding `Fc1ccc(NC(=S)c2ccccc2)cc1`, the growth in test [1] is 98.3%; in test [2], 97.5%; in test [3] it was 103%; in [4] it was 88.9%; in test [5] it was 94.5%; in [6], 102%. For the same compound, the growth in test [7] is 89.8%; in [8] it was 94.6%; in test [9] it was 99.9%; in [10], 102%; in test [11] it was 89%; in [12] it was 102%. The growth in [13] was 94.5%; in [14] it was 100%; in test [15], 117%; in test [16], 106%; in [18] it was 108%.

On to `COC(=O)c1c(C)[nH]c(/C=C2\N=C(c3ccc[nH]3)C=C2OC)c1C`, for which the growth in [1] was -72.8% (active); in [2], -31.8% (active); in [3] it was 16.9%; in test [4], -72.6% (active); in test [5] it was 0.549% (active); in test [6], -69.1% (active). Moreover, the growth in test [7] is -25% (active); in test [8], 15.2%; in [9], 1.37% (active); in [10] it was 4.93% (active); in test [11], -16.1% (active); in test [12] it was -7.15% (active). Besides, the growth in [13] is 0.695% (active); in test [14] it was -67.2% (active); in [15], 48.4%; in [16] it was -8.84% (active); in [17], -40.6% (active); in test [19], -27.4% (active). Also, the growth in test [18] is 13.3%.
